Results from the supplement of paper PMC4466140.

Molecular target: AgAbp1
Assay: SPOT peptide array binding signal intensity (averaged, normalized) (arbitrary units (background-subtracted, floor 0; scale differs between SH3 domains)); higher = stronger binding of the SH3 domain to the peptide
How it was run: (§1)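 Binding signal is given in arbitrary units that differ between domains and is the normalized, background-subtracted spot intensity averaged across replicates. Each GST-SH3 fusion from one of four yeast species was made in E. coli BL21(DE3), purified on glutathione Sepharose and incubated at 10 μg/ml overnight at 4°C on cellulose-bound synthetic 15-mer peptides in which cysteines were replaced by serines. Detection used anti-GST antibody, an HRP anti-mouse secondary and luminol, followed by imaging and Genespotter quantification.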

Binder | SPOT peptide array binding signal intensity
WRPRIVPILPYITRL | 6

Molecular target: AgBbc1
Assay: as above
How it was run: as §1

Binder | SPOT peptide array binding signal intensity
WRPRIVPILPYITRL | 13.5

Molecular target: AgBem1-D1
Assay: as above
How it was run: as §1

Binder | SPOT peptide array binding signal intensity
WRPRIVPILPYITRL | 108

Molecular target: AgBzz1-D1
Assay: as above
How it was run: as §1

Binder | SPOT peptide array binding signal intensity
WRPRIVPILPYITRL | 11

Molecular target: AgBzz1-D2
Assay: as above
How it was run: as §1

Binder | SPOT peptide array binding signal intensity
WRPRIVPILPYITRL | 7.5

Molecular target: AgCyk3
Assay: as above
How it was run: as §1

Binder | SPOT peptide array binding signal intensity
WRPRIVPILPYITRL | 9

Molecular target: AgFus1
Assay: as above
How it was run: as §1

Binder | SPOT peptide array binding signal intensity
WRPRIVPILPYITRL | 90

Molecular target: AgHof1
Assay: as above
How it was run: as §1

Binder | SPOT peptide array binding signal intensity
WRPRIVPILPYITRL | 132

Molecular target: AgHse1
Assay: as above
How it was run: as §1

Binder | SPOT peptide array binding signal intensity
WRPRIVPILPYITRL | 434

Molecular target: AgLsb1
Assay: as above
How it was run: as §1

Binder | SPOT peptide array binding signal intensity
WRPRIVPILPYITRL | 11

Molecular target: AgLsb4
Assay: as above
How it was run: as §1

Binder | SPOT peptide array binding signal intensity
WRPRIVPILPYITRL | 22

Molecular target: AgMyo5
Assay: as above
How it was run: as §1

Binder | SPOT peptide array binding signal intensity
WRPRIVPILPYITRL | 2.5

Molecular target: AgNbp2
Assay: as above
How it was run: as §1

Binder | SPOT peptide array binding signal intensity
WRPRIVPILPYITRL | 140

Molecular target: AgRvs167
Assay: as above
How it was run: as §1

Binder | SPOT peptide array binding signal intensity
WRPRIVPILPYITRL | 2

Molecular target: AgSho1
Assay: as above
How it was run: as §1

Binder | SPOT peptide array binding signal intensity
WRPRIVPILPYITRL | 17

Molecular target: AgSla1-D1-D2
Assay: as above
How it was run: as §1

Binder | SPOT peptide array binding signal intensity
WRPRIVPILPYITRL | 6.5

Molecular target: AgSla1-D3
Assay: as above
How it was run: as §1

Binder | SPOT peptide array binding signal intensity
WRPRIVPILPYITRL | 4

Molecular target: CaAbp1-D1
Assay: as above
How it was run: as §1

Binder | SPOT peptide array binding signal intensity
WRPRIVPILPYITRL | 109

Molecular target: CaAbp1-D2
Assay: as above
How it was run: as §1

Binder | SPOT peptide array binding signal intensity
WRPRIVPILPYITRL | 92.5

Molecular target: CaBbc1
Assay: as above
How it was run: as §1

Binder | SPOT peptide array binding signal intensity
WRPRIVPILPYITRL | 58.8

Molecular target: CaBem1-D1
Assay: as above
How it was run: as §1

Binder | SPOT peptide array binding signal intensity
WRPRIVPILPYITRL | 22

Molecular target: CaBzz1-D1
Assay: as above
How it was run: as §1

Binder | SPOT peptide array binding signal intensity
WRPRIVPILPYITRL | 49.5

Molecular target: CaBzz1-D2
Assay: as above
How it was run: as §1

Binder | SPOT peptide array binding signal intensity
WRPRIVPILPYITRL | 24.2

Molecular target: CaCyk3
Assay: as above
How it was run: as §1

Binder | SPOT peptide array binding signal intensity
WRPRIVPILPYITRL | 29.5

Molecular target: CaFus1
Assay: as above
How it was run: as §1

Binder | SPOT peptide array binding signal intensity
WRPRIVPILPYITRL | 460

Molecular target: CaHof1
Assay: as above
How it was run: as §1

Binder | SPOT peptide array binding signal intensity
WRPRIVPILPYITRL | 2

Molecular target: CaHse1
Assay: as above
How it was run: as §1

Binder | SPOT peptide array binding signal intensity
WRPRIVPILPYITRL | 32

Molecular target: CaLsb1
Assay: as above
How it was run: as §1

Binder | SPOT peptide array binding signal intensity
WRPRIVPILPYITRL | 3.5

Molecular target: CaLsb4
Assay: as above
How it was run: as §1

Binder | SPOT peptide array binding signal intensity
WRPRIVPILPYITRL | 56

Molecular target: CaMyo5
Assay: as above
How it was run: as §1

Binder | SPOT peptide array binding signal intensity
WRPRIVPILPYITRL | 1.5

Molecular target: CaNbp2
Assay: as above
How it was run: as §1

Binder | SPOT peptide array binding signal intensity
WRPRIVPILPYITRL | 574

Molecular target: CaRvs167
Assay: as above
How it was run: as §1

Binder | SPOT peptide array binding signal intensity
WRPRIVPILPYITRL | 54

Molecular target: CaRvs167-3
Assay: as above
How it was run: as §1

Binder | SPOT peptide array binding signal intensity
WRPRIVPILPYITRL | 56

Molecular target: CaSho1
Assay: as above
How it was run: as §1

Binder | SPOT peptide array binding signal intensity
WRPRIVPILPYITRL | 298

Molecular target: CaSla1-D1-D2
Assay: as above
How it was run: as §1

Binder | SPOT peptide array binding signal intensity
WRPRIVPILPYITRL | 6

Molecular target: CaSla1-D3
Assay: as above
How it was run: as §1

Binder | SPOT peptide array binding signal intensity
WRPRIVPILPYITRL | 2

Molecular target: ScAbp1
Assay: as above
How it was run: as §1

Binder | SPOT peptide array binding signal intensity
WRPRIVPILPYITRL | 17

Molecular target: ScBbc1
Assay: as above
How it was run: as §1

Binder | SPOT peptide array binding signal intensity
WRPRIVPILPYITRL | 4.25

Molecular target: ScBem1-D1
Assay: as above
How it was run: as §1

Binder | SPOT peptide array binding signal intensity
WRPRIVPILPYITRL | 1

Molecular target: ScBzz1-D1
Assay: as above
How it was run: as §1

Binder | SPOT peptide array binding signal intensity
WRPRIVPILPYITRL | 1.5

Molecular target: ScBzz1-D2
Assay: as above
How it was run: as §1

Binder | SPOT peptide array binding signal intensity
WRPRIVPILPYITRL | 15.5

Molecular target: ScCyk3
Assay: as above
How it was run: as §1

Binder | SPOT peptide array binding signal intensity
WRPRIVPILPYITRL | 33

Molecular target: ScFus1
Assay: as above
How it was run: as §1

Binder | SPOT peptide array binding signal intensity
WRPRIVPILPYITRL | 75

Molecular target: ScHof1
Assay: as above
How it was run: as §1

Binder | SPOT peptide array binding signal intensity
WRPRIVPILPYITRL | 365

Molecular target: ScHse1
Assay: as above
How it was run: as §1

Binder | SPOT peptide array binding signal intensity
WRPRIVPILPYITRL | 636

Molecular target: ScLsb1
Assay: as above
How it was run: as §1

Binder | SPOT peptide array binding signal intensity
WRPRIVPILPYITRL | 32.5

Molecular target: ScLsb2
Assay: as above
How it was run: as §1

Binder | SPOT peptide array binding signal intensity
WRPRIVPILPYITRL | 7

Molecular target: ScLsb3
Assay: as above
How it was run: as §1

Binder | SPOT peptide array binding signal intensity
WRPRIVPILPYITRL | 148

Molecular target: ScLsb4
Assay: as above
How it was run: as §1

Binder | SPOT peptide array binding signal intensity
WRPRIVPILPYITRL | 18.5

Molecular target: ScMyo3
Assay: as above
How it was run: as §1

Binder | SPOT peptide array binding signal intensity
WRPRIVPILPYITRL | 2

Molecular target: ScMyo5
Assay: as above
How it was run: as §1

Binder | SPOT peptide array binding signal intensity
WRPRIVPILPYITRL | 0.5

Molecular target: ScNbp2
Assay: as above
How it was run: as §1

Binder | SPOT peptide array binding signal intensity
WRPRIVPILPYITRL | 224

Molecular target: ScPex13
Assay: as above
How it was run: as §1

Binder | SPOT peptide array binding signal intensity
WRPRIVPILPYITRL | 1

Molecular target: ScRvs167
Assay: as above
How it was run: as §1

Binder | SPOT peptide array binding signal intensity
WRPRIVPILPYITRL | 251

Molecular target: ScSho1
Assay: as above
How it was run: as §1

Binder | SPOT peptide array binding signal intensity
WRPRIVPILPYITRL | 182

Molecular target: ScSla1-D1-D2
Assay: as above
How it was run: as §1

Binder | SPOT peptide array binding signal intensity
WRPRIVPILPYITRL | ≤ 0

Molecular target: ScSla1-D3
Assay: as above
How it was run: as §1

Binder | SPOT peptide array binding signal intensity
WRPRIVPILPYITRL | ≤ 0

Molecular target: SpAbp1-D1
Assay: as above
How it was run: as §1

Binder | SPOT peptide array binding signal intensity
WRPRIVPILPYITRL | 36

Molecular target: SpBbc1
Assay: as above
How it was run: as §1

Binder | SPOT peptide array binding signal intensity
WRPRIVPILPYITRL | 7

Molecular target: SpBzz1-D1
Assay: as above
How it was run: as §1

Binder | SPOT peptide array binding signal intensity
WRPRIVPILPYITRL | 179

Molecular target: SpBzz1-D2
Assay: as above
How it was run: as §1

Binder | SPOT peptide array binding signal intensity
WRPRIVPILPYITRL | 1.5

Molecular target: SpCyk3
Assay: as above
How it was run: as §1

Binder | SPOT peptide array binding signal intensity
WRPRIVPILPYITRL | 10

Molecular target: SpHof1
Assay: as above
How it was run: as §1

Binder | SPOT peptide array binding signal intensity
WRPRIVPILPYITRL | 14.5

Molecular target: SpHof1-2
Assay: as above
How it was run: as §1

Binder | SPOT peptide array binding signal intensity
WRPRIVPILPYITRL | 18.5

Molecular target: SpHof1-3
Assay: as above
How it was run: as §1

Binder | SPOT peptide array binding signal intensity
WRPRIVPILPYITRL | 328

Molecular target: SpHse1
Assay: as above
How it was run: as §1

Binder | SPOT peptide array binding signal intensity
WRPRIVPILPYITRL | 315

Molecular target: SpLsb1
Assay: as above
How it was run: as §1

Binder | SPOT peptide array binding signal intensity
WRPRIVPILPYITRL | 3

Molecular target: SpLsb4
Assay: as above
How it was run: as §1

Binder | SPOT peptide array binding signal intensity
WRPRIVPILPYITRL | 157

Molecular target: SpMyo1
Assay: as above
How it was run: as §1

Binder | SPOT peptide array binding signal intensity
WRPRIVPILPYITRL | 107

Molecular target: SpNbp2
Assay: as above
How it was run: as §1

Binder | SPOT peptide array binding signal intensity
WRPRIVPILPYITRL | 55.5

Molecular target: SpPex13
Assay: as above
How it was run: as §1

Binder | SPOT peptide array binding signal intensity
WRPRIVPILPYITRL | 6.5

Molecular target: SpRvs167
Assay: as above
How it was run: as §1

Binder | SPOT peptide array binding signal intensity
WRPRIVPILPYITRL | 167

Molecular target: SpSla1-D1-D2
Assay: as above
How it was run: as §1

Binder | SPOT peptide array binding signal intensity
WRPRIVPILPYITRL | ≤ 0

Molecular target: SpSla1-D3
Assay: as above
How it was run: as §1

Binder | SPOT peptide array binding signal intensity
WRPRIVPILPYITRL | ≤ 0
